Results on 5 molecules are retold here after the supplement of paper PMC10105736.

What all share (experiment): MAPPIT interaction score (arbitrary units); higher = stronger binary interaction signal, active = hit call of the paper
One assay has as its target CG1532. Particulars: MAPPIT configuration: N-N; pair source set: Finley_Y2H.
The target in the next assay is CG7560. Conditions: MAPPIT configuration: N-N; pair source set: Finley_Y2H.
In another assay the target is CG15369. Conditions: MAPPIT configuration: N-N; pair source set: Finley_Y2H.
The target of another assay is CG32548. Conditions: MAPPIT configuration: N-N; pair source set: Finley_Y2H.
Another assay addresses CG15347. Conditions: MAPPIT configuration: N-C; pair source set: screen_3.
The target in another assay is CG15211. Particulars: MAPPIT configuration: N-N; pair source set: screen_2.
In another assay the target is ReepB. Conditions: MAPPIT configuration: N-C; pair source set: screen_3.
The target of the next assay is CG15126. Particulars: MAPPIT configuration: N-N; pair source set: Curagen_high_conf.
The next assay addresses Slob. Conditions: MAPPIT configuration: N-N; pair source set: Curagen_high_conf.

Values without a mark were called inactive.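 How the source made its calls: active = MAPPIT score above the 99th percentile of random reference set scores in the same batch; inactive = at or below it.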
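Further: HEK293T cells with Epo stimulation, STAT-responsive firefly luciferase reporter, fold induction versus unstimulated cells divided by the larger fold induction of two negative controls lacking either bait or prey.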

B1: sel (protein)
chain: MLTKALILFGLLALAQGYSFTSREVKCHVCKAVVTELEEAIAKEDPHKMADVSGFRLDAQGNSISKKVRLVKSEMFLTELMEKICEKMDDYLKATYKSNGKFTLLKMIINGQMNPDSSLVDFVQDGDLNKSLGHFCNEVLEDNDEIFVKAFQAEELGNDLDIKICSEQASYCDESPVQEEYDFDGKEEL
Regarding B1, the figures for the MAPPIT interaction score with CG1532 and with CG7560 were -0.121 and 0.327, respectively.

B2: Gel (protein)
chain: MDASGAATMAVLSSLLVFLALSSSLCSAGTLNARPAFPVQSGEIQPSGQNSKQAARRVMHPSFANAGRTPGLEIWRIENFEPVIYPKTNYGKFYTGDSFIVLNTIENKKDKKLSWDVHFWLGLETSTDEAGAAAILTVQLDDLLNGGPVQHREVQDHESQLFLSYFKNGIRYEQGGVGTGFKHVETNAQGETRLFQVKGKRNVRVRQVNLSVSSMNTGDCFILDAGSDIYVYVGSQAKRVEKLKAISAANQIRDQDHNGRARVQIVDDFSTDADKQHFFDVLGSGSADQVPDESTADEDSAFERTDAAAVSLYKVSDASGKLKVDIIGQKPLTQAMLDTRECFILDTGSGIFVWVGKGATQKEKTDAMAKAQEFLRTKKYPAWTQIHRIVEGSESAPFKQYFDTWRDAGMSHSRLIRSALGIGSDELLNDDEIDSVVTQLKKSGGRAFGFMPDHGQNVIETITQYVAKPGSDEIVVSTVPFDEKLPLLGFASYVLTYNYEANNGDTGSLTYVWHGVKASAAARKRAFEEGLVGSKDGLLVQTNQGHEPRHFYKIFKGKLLTSFTALPVTAQLFRIRGTVESDVHASEVAADSSSLASSDAFVLHSGKSHKIYIWNGLGASAFEKQAAVDRFSDYWDDVELEQVEEGAEPDEFWEELNGEGQYDRSLGDDGAPLLESRLFHCHLSSGGFLKVEEVAQYEQEDLDSDDIMLLDAGDEIYLWVGYGVSEEENGKLLDTAKLYFNLEPTARSFDTVSIIRVPQGKEPRVFKRMFPNWDDNYWQNQPSYEDMKQLVIDANNEV
For B2, the results for the MAPPIT interaction score with CG15369 and with CG32548 were 0.935 and 0.0886, respectively.

B3: aph-1 (protein)
chain: MTLPEFFGCTFIAFGPPFALFVFTIANDPVRIIILIAAAFFWLLSLLISSLWYALIPLKEFLAFGVVFSVCFQEAFRYIIYRILRSTEQGLHAVAEDTRVTDNKHILAYVSGLGFGIISGMFALVNVLADMSGPGTMGLKGGTELFFVTSAAQALSIILLHTFWSVIFFNAFDTNNYIHIGYVVFSHLFVSLITLLNANELYTTTLLINYLVTILTGVLAFRVAGGTSRSFRKFITCQ
B3: in the assay with CG15347, the MAPPIT interaction score is 3.73.

B4: GluProRS (protein)
chain: MSIKLKANLNNPPISGLATAHLINGTVPVEIVWSKEETSLQFPDNRLLVCHSNNDVLRALARAAPDYKLYGETAIERTQIDHWLSFSLTCEDDISWALSFLDKSIAPVTYLVANKLTIADFALFNEMHSRYEFLAAKGIPQHVQRWYDLITAQPLIQKVLQSLPEDAKVKRSPQSSKEQTPAKTGERKQEGKFVDLPGAEMGKVVVRFPPEASGYLHIGHAKAALLNQYYALAFQGTLIMRFDDTNPAKETVEFENVILGDLEQLQIKPDVFTHTSNYFDLMLDYCVRLIKESKAYVDDTPPEQMKLEREQRVESANRSNSVEKNLSLWEEMVKGSEKGQKYCVRAKIDMSSPNGCMRDPTIYRCKNEPHPRTGTKYKVYPTYDFACPIVDAIENVTHTLRTTEYHDRDDQFYWFIDALKLRKPYIWSYSRLNMTNTVLSKRKLTWFVDSGLVDGWDDPRFPTVRGIIRRGMTVEGLKEFIIAQGSSKSVVFMNWDKIWAFNKKVIDPIAPRYTALEKEKRVIVNVAGAKVERIQVSVHPKDESLGKKTVLLGPRIYIDYVDAEALKEGENATFINWGNILIRKVNKDASGNITSVDAALNLENKDFKKTLKLTWLAVEDDPSAYPPTFCVYFDNIISKAVLGKDEDFKQFIGHKTRDEVPMLGDPELKKCKKGDIIQLQRRGFFKVDVAYAPPSGYTNVPSPIVLFSIPDGHTKDVPTSGLKVNAPDAKATKKASSPVSSSGQASELDSQISQQGDLVRDLKSKKAAKDQIDVAVKKLLALKADYKSATGKDWKPGQTSASSAPVPAASSSSANDAVSVNASIVKQGDLVRDLKGKKASKPEIDAAVKTLLELKAQYKTLTGQDWKPGTVPTTAAPSASAAPSVGVNDSVAQILSQITAQGDKVRELKSAKADKATVDAAVKTLLSLKADYKAATGSDWKPGTTAPAPAAAPVKVKQEKNPDPASVLTVNTLLNKIAQQGDKIRQLKSAKSEKSLVEAEVKLLLALKTDYKSLTGQEWKPGTVAPAPTTVNVIDLTGGDSGSDVGSVLSKIQAQGDKIRKLKSEKAAKNVIDPEVKTLLALKGEYKTLSGKDWTPDAKSEPAVVKKEASPVSMASPAKDELTQEINAQGEKVRAAKGNKAAKEVIDAEVAKLLALKAKYKEVTGTDFPVAGRGGGGGGGSAKKAPKEAQPKPAKPVKKEPAADASGAVKKQTRLGLEATKEDNLPDWYSQVITKGEMIEYYDVSGCYILRQWSFAIWKAIKTWFDAEITRMGVKECYFPIFVSKAVLEKEKTHIADFAPEVAWVTKSGDSDLAEPIAVRPTSETVMYPAYAKWVQSYRDLPIRLNQWNNVVRWEFKQPTPFLRTREFLWQEGHTAFADKEEAAKEVLDILDLYALVYTHLLAIPVVKGRKTEKEKFAGGDYTTTVEAFISASGRAIQGATSHHLGQNFSKMFEIVYEDPETQQKKYVYQNSWGITTRTIGVMIMVHADNQGLVLPPHVACIQAIVVPCGITVNTKDDERAQLLDACKALEKRLVGGGVRCEGDYRDNYSPGWKFNHWELKGVPLRLEVGPKDLKAQQLVAVRRDTVEKITIPLADVEKKIPALLETIHESMLNKAQEDMTSHTKKVTNWTDFCGFLEQKNILLAPFCGEISCEDKIKADSARGEEAEPGAPAMGAKSLCIPFDQPAPIAASDKCINPSCTNKPKFYTLFGRSY
Consider B4, for which the MAPPIT interaction score is 0.0202 with CG15211 and 1.56 with ReepB.

B5: Fem-1 (protein)
chain: MHAELYRTRKRWYESAWPGAGFWRGANDTLPVTNYITYPANFDQPDGQSLTPLTMAAMMGNVKFVKTLLSHYDVDLDRECNVIYDGMVVYGATALWVAAGMGHLQIVKMLVQAGAAINHNTKAQSSPLRAACYEGRLDIVEFLIDNGADVNATNLFNNNTLMIAAYKGHHLVVKTLLQNGSRANDQALCGATALHYAAESGHLDVVVALLDHGATLKKNELGITPALQAAERLHEDVLEAFIERPELMSLEEQITALELLGATYANDKIKYDVNKAYGYLLRAMQLRYSNPRGVIRKRVQPTVPAYDNWLETENLPELYAIKLNHHSIHMESLAIRERILGRNNPELPQAIIYRGAVMADQGRFYQCQVLWNYAIDLRMRNNVSVDRDLLRFAQLFAQILRVENHNLTLDHVLPVLAKCQQEIENNKFKIKEAKPNACPSLWQDQNNQNCITALYLIKIVTHLARRKKDQNIDEEHIQQLFLVVRKFIQNDTRLQDGQTLLHIAVNGVMPVDEFYTNEMCRFPCYATALVLVHCGASVVAVDSDRNTPLHILVTKVNTTQDRQAEMARILELFVEAGAHLDAVNAAGQTAATACKLPILANRLHAHQNAHTSLKCLAARSIATNRLNFKGLIPTQLEAFIQMHSVRKVLP
Take B5: the values for the MAPPIT interaction score in the assay with CG15126 and with Slob were 2.87 (active) and 0.0788, respectively.
